Experimental findings from PubChem BioAssay are described below.

The source made the active and inactive calls. Unless noted, the rule behind the calls is not given here.

The test system of test [1] is Wnt5a (protein binding on small-molecule microarray). Put plainly: Wnt5a binders on small-molecule microarray, primary screen, biophysical, 635/667 nm fluorescence (AID 1142).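 Note: fluorescence read at 667 nm with signal to noise per printed feature.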 Particulars: 635 nm fluorescence, higher = more signal.
Test [2] in a line: cell viability in Huh7 cells, primary screen, cytotoxicity control for HCV replication inhibitor project, CellTiter-Glo luminescence, basal, 48 h (AID 1143).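 Note: Huh7 hepatoma cells carrying a hepatitis C replication reporter with no stimulus; test concentration not given here.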 Particulars: Huh7 HCV replicon, higher = more signal, called active from +8 up or from −8 down. (In general: ATP-based viability assays read luminescence as a measure of living cells.)
The nature of test [3]: P. aeruginosa biofilm formation inhibitors, primary screen, PAO1 strain, BacTiter-Glo luminescence, LB-PBS (AID 1144). The note with it: 12 h, higher = more signal.
The nature of test [4]: CREB reporter modulators without forskolin, primary screen, cell-based, PC12, CRE-LacZ reporter, unstimulated (AID 1145). Particulars: no forskolin, luminescence, 4.5 h, higher = more signal, called active from +8 up or from −8 down.
Test [5] is described as follows: CREB reporter modulators under forskolin, primary screen, cell-based, PC12, CRE-LacZ reporter, forskolin-stimulated (AID 1146).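 Note: PC12 cells with 6xCRE LacZ reporter stimulated by forskolin 10 µM; beta-galactosidase reporter signal reflecting CREB driven transcription.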 Particulars: luminescence, 4.5 h, higher = more signal, called active from +8 up or from −8 down.
For test [6], the target named is Streptavidin (Streptomyces avidinii) (UniProt P22629). The experiment in a line: streptavidin binders on small-molecule microarray, primary screen, artefact control for SMM compound annotation, biophysical, 635/667 nm fluorescence (AID 1147).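 Note: signal reflects streptavidin binding to arrayed compounds as a control protein.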 Particulars: streptavidin binding, higher = more signal.
Test [7] is described as follows: small-molecule binders of probe aInhba, primary screen, biochemical, small-molecule microarray, 635/667 nm fluorescence (AID 1148).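 Note: score merges 667nm spot fluorescence with signal-to-noise for antibody binding to printed compounds.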 The note with it: higher = more signal.
Test [8] has as its target Torsin-1A (Homo sapiens) (UniProt O14656). Put plainly: torsin A binders from cell lysate, primary screen, small-molecule microarray, wild-type, 635/667 nm (AID 1149). Particulars: COS7 hTOR1A-WT lysate, 635 nm fluorescence, higher = more signal.
Test [9] has the same target. The experiment in a line: small-molecule binders of mutant TOR1A in lysate, primary screen, cell lysate, small-molecule microarray, COS7 lysate, 635/667 nm fluorescence (AID 1150).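 Note: score pools 667 nm emission and signal to noise measuring lysate protein binding.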 The note with it: COS7 hTOR1A mutant lysate, 635 nm fluorescence, higher = more signal.
Test [10] relates to Sonic hedgehog protein (Shh). The experiment in a line: small-molecule binders of Shh protein, primary screen, biochemical, small-molecule microarray, 635/667 nm fluorescence (AID 1151).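 Note: Shh protein binding to compounds spotted on small-molecule microarray slides; score combines spot fluorescence intensity with signal-to-noise across triplicate slides.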 Particulars: small-molecule microarray binding, 635 nm fluorescence; higher = more signal.

Streptavidin (Streptomyces avidinii), sequence (P22629 whole entry, looked up): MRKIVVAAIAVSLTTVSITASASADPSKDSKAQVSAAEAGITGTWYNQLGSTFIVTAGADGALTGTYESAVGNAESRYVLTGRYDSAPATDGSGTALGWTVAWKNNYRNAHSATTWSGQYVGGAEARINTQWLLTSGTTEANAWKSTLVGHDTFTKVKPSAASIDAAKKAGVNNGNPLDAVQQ
Torsin-1A (Homo sapiens), sequence (O14656 whole entry, looked up): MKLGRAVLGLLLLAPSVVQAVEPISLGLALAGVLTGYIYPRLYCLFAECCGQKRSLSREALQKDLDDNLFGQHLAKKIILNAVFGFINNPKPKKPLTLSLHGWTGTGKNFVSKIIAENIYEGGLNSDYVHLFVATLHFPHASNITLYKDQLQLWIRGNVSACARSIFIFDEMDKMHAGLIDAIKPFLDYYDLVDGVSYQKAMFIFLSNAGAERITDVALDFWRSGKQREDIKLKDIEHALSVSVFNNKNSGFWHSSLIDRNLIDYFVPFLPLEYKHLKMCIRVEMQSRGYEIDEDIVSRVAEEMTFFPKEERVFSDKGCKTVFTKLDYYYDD

Turning to `[N-]=[N+]=NCc1ccccc1C[C@]1(C(=O)NCC(O)CO)N=C(c2ccc(OCCCO)cc2)O[C@H]1c1ccccc1CN=[N+]=[N-]` (stereo not given in full), the composite z-score in [1] was 0.493; in [6], 0.661; in [7], 0.404; in test [8] it was 0.408; in [9], 1.09; in [10], -0.881. The z-score in test [2] is -4.68 (inactive); in [3], -0.998 (inactive); in [4], 0.447 (inactive); in [5], -1.32 (inactive).

For `COc1ccc([Si](C)(C)[C@H]2[C@H](CCn3cc([C@H](O)c4ccccc4)nn3)O[C@@]3(C(=O)N(Cc4cccc(N5C(=O)c6cccc7cccc5c67)c4)c4ccccc43)[C@@H]2C)cc1`, the composite z-score in test [1] is -0.302; in test [6], -0.713; in [7], -0.176; in test [8], -0.601; in [9] it was -0.437; in test [10] it was -0.0819. For the same compound, the z-score was -3.31 (inactive) in test [2], 0.789 (inactive) in test [3], -0.142 (inactive) in test [4] and 1.01 (inactive) in test [5].

`CCCC[C@@H]1C[C@H]1[C@@H](NC(=O)c1cccnc1)c1ccc(-c2ccccc2)cc1`: the composite z-score in test [1] is -0.995; in test [6], -1.02; in test [7], -0.251; in test [8], -2.78; in test [9], -1.29; in test [10] it was -0.822. In addition, the z-score is -2.72 (inactive) in [2], -0.327 (inactive) in test [3], -0.372 (inactive) in test [4] and 0.162 (inactive) in [5].

With `C[C@H]1C2=C3C(CC[C@H]4C(OCc5ccc(F)cc5C(F)(F)F)OC[C@](C)([C@@H]34)N(C(=O)OC(C)(C)C)C2)C2COC(=O)OCC21` (stereo not given in full), the composite z-score is 0.163 in test [1]; 1.29 in test [6]; 0.0992 in test [7]; 0.639 in test [8]; 0.988 in test [9]; -0.789 in test [10]. Moreover, the z-score was -1.13 (inactive) in [2], -0.318 (inactive) in test [3], 0.201 (inactive) in test [4] and 0.796 (inactive) in [5].

On to `Cc1ccc(S[C@]2(C(=O)NCC(F)(F)F)CC(=O)N(Cc3ccccc3)[C@@H]2c2ccc(CO)cc2)cc1`, for which the composite z-score was -0.264 in [1]; -1.23 in test [6]; 0.0171 in test [7]; -0.2 in test [8]; -0.238 in test [9]; -0.243 in test [10]. The z-score in test [2] is -4.85 (inactive); in [3] it was -0.485 (inactive); in [4], 0.829 (inactive); in test [5] it was 0.906 (inactive).

Turning to `C[n+]1ccc(CCCO)cc1`, the composite z-score is 0.749 in [1]; -0.902 in [6]; 0.196 in test [7]; -0.653 in test [8]; -0.0965 in [9]; 2.16 in test [10]. In addition, the z-score was -0.0513 (inactive) in test [2], -0.601 (inactive) in test [3], 0.182 (inactive) in [4] and 0.58 (inactive) in test [5].

Consider `COc1ccc([Si](C)(C)[C@H]2[C@H](CC(=O)N3Cc4ccccc4C[C@H]3CO)O[C@@]3(C(=O)N(Cc4cccc(N5CCCCC5=O)c4)c4ccccc43)[C@@H]2C)cc1`, for which the composite z-score in test [1] is 0.329; in test [6] it was -0.0717; in test [7], 0.0422; in test [8] it was 0.849; in test [9], 0.431; in test [10] it was 2.15. Moreover, the z-score was -3.48 (inactive) in test [2], -0.185 (inactive) in test [3], 2.21 (inactive) in [4] and 0.114 (inactive) in test [5].

Consider `CCOC(=CC(=O)OC)CC(O)c1cccc(Cl)c1` (stereo not given), for which the composite z-score is -0.256 in [1]; -0.668 in [6]; -0.204 in test [7]; 1.31 in test [8]; 0.522 in test [9]; -0.41 in [10]. For the same compound, the z-score in test [2] was -3.84 (inactive); in test [3] it was 0.114 (inactive); in [4], 0.584 (inactive); in test [5] it was -0.216 (inactive).

On to `COCCOC(=O)N1C(=O)[C@@]2(c3cc(C#CCNC(N)=O)ccc31)[C@H](C(=O)N1CCCCCCC1)[C@H]1C(=O)O[C@H](c3ccccc3)[C@H](c3ccccc3)N1[C@@H]2c1ccc(O)cc1`, for which the composite z-score in [1] was 0.233; in [6] it was 0.399; in test [7], -0.101; in test [8], 0.266; in test [9], 0.216; in [10] it was 1.12. The z-score is -0.204 (inactive) in [2], 0.942 (inactive) in test [3], -0.0526 (inactive) in test [4] and -0.333 (inactive) in test [5].

Turning to `Cc1ccc(S[C@]2(C(=O)O)CC(=O)N(Cc3ccccc3Cl)[C@@H]2c2ccc(CO)cc2)cc1`, the composite z-score in test [1] was 0.0044; in test [6], -0.868; in [7] it was -0.0791; in test [8], -0.951; in [9], 0.822; in [10], -0.259. The z-score was -1.55 (inactive) in [2], 0.596 (inactive) in test [3], 0.441 (inactive) in [4] and 1.27 (inactive) in test [5].

With `COCC(=C=CC[C@H](O)c1cccc(OCCO)c1)C[C@H](O)c1ccccn1`, the composite z-score in test [1] was 0.467; in [6], -0.368; in test [7], 0.0497; in test [8], -0.733; in test [9], -0.526; in test [10] it was 1.59. The z-score in test [2] was -0.0843 (inactive); in test [3] it was -0.368 (inactive); in test [4], 1.34 (inactive); in test [5], -0.527 (inactive).

Regarding `CC(C)CN1C(=O)[C@@]2(c3ccc([N+](=O)[O-])cc3)CC(=O)N(CC34CC5CC(CC(C5)C3)C4)[C@@H]2c2ccc(CO)cc21`, the composite z-score was -0.765 in test [1]; -0.877 in test [6]; -0.128 in test [7]; -1.22 in test [8]; -1.08 in test [9]; -1.51 in test [10]. Moreover, the z-score in test [2] is -4.16 (inactive); in test [3], -1.58 (inactive); in test [4] it was -0.348 (inactive); in test [5] it was 0.134 (inactive).

On to `Cc1c(NC(=O)/C(C#N)=C/C=C/c2ccccc2[N+](=O)[O-])c(=O)n(-c2ccccc2)n1C`, for which the composite z-score was -0.145 in test [1]; 0.293 in test [6]; -0.176 in [7]; 0.185 in test [8]; 0.331 in test [9]; 0.844 in [10]. The z-score is -3.01 (inactive) in test [2], 0.365 (inactive) in test [3], -0.0243 (inactive) in test [4] and 25.4 (active) in test [5].

On to `Cc1ccc(C(C)CC(O)C2C=CC3C(=O)N(c4ccccc4)C(=O)C3N2Nc2ccc(C(C)C)cc2)o1` (stereo not given), for which the composite z-score came out at 0.301 in test [1]; 1.33 in test [6]; 0.343 in [7]; 0.216 in [8]; 0.715 in test [9]; 0.154 in test [10]. Further, the z-score in [2] is 0.183 (inactive); in [3], -0.203 (inactive); in test [4], 0.246 (inactive); in test [5] it was 0.0702 (inactive).
